Assay outcomes as filed in PubChem.
G9a inh: inhibitors of human histone lysine methyltransferase G9a; Potency, µM (highest dose often 102 µM), usual class: inhibitors; G9a H3K9 monomethylation, AlphaScreen, 2 h; Q96KQ7; 8.8% of 350,000 active; further: nearly all actives have a fitted effect of over 75% in size
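Readings reflect AlphaScreen signal from monomethyl-H3K9 antibody detection. HMT at 20 nM; substrate b-H3K9 500 nM; cofactor SAM 20 uM; 2 h RT reaction; compounds tested as titrations in qHTS with 15 min preincubation.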
TDP1 block: blocks human tyrosyl-DNA phosphodiesterase 1; 0.28% of 350,000 active; recombinant TDP1, AlphaScreen DNA substrate cleavage; Potency, µM (highest dose often 130 µM), hits mostly inhibitors; further: nearly all actives have a fitted effect of over 40% in size
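Here, a 5' biotin and 3' phosphotyrosine-FITC DNA oligonucleotide reports Tdp1 activity: intact substrate bridges AlphaScreen beads, while cleavage leaves a 3' phosphate and drops signal. All incubations at room temperature.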
Sfp inh: blocks B. subtilis Sfp PPTase activity; Q9F4F7; Biochemical Sfp PPTase activity, qHTS; Potency, µM, hits mostly inhibitors; 3.5% of 310,000 active;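 further: the enzyme is Sfp with the accession as filed and its product quenches rhodamine fluorescence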
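Step 1, compound plus 15 nM Sfp-PPTase, 15 min, room temperature. Step 2, add rhodamine-CoA (5 uM) and BHQ-2-YbbR (12.5 uM). Step 3, read 525/598 nm fluorescence at 0 and 30 min.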
HP1b chromo inh: HP1-beta chromodomain-methylated histone interaction inhibition; P83916; AlphaScreen HP1-beta / biotin-H3K9me3 peptide binding; Potency, µM (top dose mostly 114 µM), actives largely listed as inhibitors; 0.56% of 390,000 active; AID 540317; further: nearly all actives have a fitted effect of over 70% in size
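HP1-beta protein (50 nM final) preincubated 30 min at room temperature with biotinylated H3(1-18)K9me3 peptide (50 nM) in PBS pH 7.4, 0.01% Tween-20, then compound added for 30 min. AlphaScreen streptavidin donor/nickel chelate acceptor beads (10 ug/mL final), 30 min dark, luminescence read.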
BAZ2B block: inhibitors of human BAZ2B bromodomain; 4.4% of 360,000 active; AlphaScreen BAZ2B-H3K14Ac peptide displacement; Q9UIF8; Potency, µM (top dose mostly 114 µM), actives largely listed as inhibitors; AID 504333; further: nearly all actives have a fitted effect of over 60% in size
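Protein-peptide AlphaScreen: BAZ2B 50 nM, b-H3K14Ac 50 nM, 1x PBS pH 7.4 + 0.01% Tween-20. Preincubation 30 min RT; cpd 30 min RT (top 110 uM); beads 20 min RT, light-protected.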
JMJD2A Tudor: blocks the human JMJD2A Tudor domain. O75164. AlphaScreen JMJD2A-Tudor / H3K4me3 peptide binding. Potency, µM (doses to about 114 µM), most hits filed as inhibitors. 4.4% of 390,000 active. AID 504339; further: nearly all actives have a fitted effect of over 50% in size
Target sequence (O75164 whole entry, looked up, the tested form may be a part): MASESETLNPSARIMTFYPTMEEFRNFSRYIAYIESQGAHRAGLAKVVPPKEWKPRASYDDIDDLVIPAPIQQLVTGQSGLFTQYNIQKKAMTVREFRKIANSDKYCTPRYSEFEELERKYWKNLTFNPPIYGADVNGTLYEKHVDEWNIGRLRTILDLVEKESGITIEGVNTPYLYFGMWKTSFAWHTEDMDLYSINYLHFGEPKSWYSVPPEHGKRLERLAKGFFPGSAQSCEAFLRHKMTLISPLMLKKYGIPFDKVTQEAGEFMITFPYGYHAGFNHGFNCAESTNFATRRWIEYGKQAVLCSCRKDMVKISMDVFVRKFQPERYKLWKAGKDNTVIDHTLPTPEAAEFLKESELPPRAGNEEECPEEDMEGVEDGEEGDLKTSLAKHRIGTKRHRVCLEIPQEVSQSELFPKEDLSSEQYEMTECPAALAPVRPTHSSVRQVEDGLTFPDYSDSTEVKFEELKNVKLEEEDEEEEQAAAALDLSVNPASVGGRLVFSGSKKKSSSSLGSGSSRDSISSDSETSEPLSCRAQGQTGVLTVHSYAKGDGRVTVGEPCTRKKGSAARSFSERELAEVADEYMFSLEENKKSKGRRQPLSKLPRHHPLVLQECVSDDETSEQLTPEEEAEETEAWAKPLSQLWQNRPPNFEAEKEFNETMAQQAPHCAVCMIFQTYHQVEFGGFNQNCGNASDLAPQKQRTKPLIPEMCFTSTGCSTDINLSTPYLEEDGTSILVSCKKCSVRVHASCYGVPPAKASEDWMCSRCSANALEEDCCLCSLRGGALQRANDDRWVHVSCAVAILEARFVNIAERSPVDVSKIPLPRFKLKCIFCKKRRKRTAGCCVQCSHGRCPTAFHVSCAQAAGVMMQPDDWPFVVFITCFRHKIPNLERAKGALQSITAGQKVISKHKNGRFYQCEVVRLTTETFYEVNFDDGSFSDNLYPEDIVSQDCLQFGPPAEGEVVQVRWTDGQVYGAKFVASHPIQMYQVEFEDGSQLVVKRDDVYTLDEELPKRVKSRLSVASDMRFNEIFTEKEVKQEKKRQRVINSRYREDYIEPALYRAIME
A number is an active result; . = inactive; ? = inconclusive; / = no result given; ! = not active in a repeat; [ ] = remark or other dose. Sampled rows, rich in hits. Any-hit rate of the full collection: about 12%. The call rests on the fitted dose curve; in most records, active means well fitted curve in the direction sought with a large enough effect; inconclusive means small, poorly fitted or top-dose-only effect, or another doubt; inactive means no such curve, though single readings can be large; an effect the other way counts as inactive or inconclusive.

SMILES	G9a inh	TDP1 block	Sfp inh	HP1b chromo inh	BAZ2B block	JMJD2A Tudor
CCc1nnc(NC(=O)c2ccc(S(=O)(=O)N(CCOC)CCOC)cc2)o1	3.98µM	.	?	.	28.2µM	44.7µM
COc1ccc(C#Cc2ccc3c(=O)c4ccccc4n(C)c3c2)cc1	?	/	.	.	.	.
O=S(=O)(c1ccc(NCc2ccccc2)cc1)N1CCOCC1	.[12.7 µM]	.	.	.	.	.
Cc1sc(-c2ccccn2)nc1OC(=O)c1ccc(Cl)c(Cl)c1	40µM	.	.	.	.	.
COc1cc(OC)cc(C(=O)Nc2nnc3n2CCS3)c1	?	.	/	.	?	.
CCC(=O)N1CCCc2cc(S(=O)(=O)N3CCC(C(=O)NCc4ccc(F)cc4)CC3)ccc21	.	.	/	.	.	56µM
Cc1cccc(N2CCN(C(=O)c3cn(C4CCCCC4)c(=O)c4c3c3ccccc3n4C)CC2)c1C	.	.	/	.	.	.
N#C/C(=C\c1ccc(O)c(O)c1)C(=O)NCCCc1ccccc1	3.4µM	.	63µM!	?	8.9µM	45µM
O=C(c1cccc(O)c1)N1CCN(C(=O)C2CC2)CC1	/	.	/	.	/	.
CC(=O)NNc1nc(-c2ccccc2)cs1	?	.	20µM	.	.	?
Cn1c(C(=O)N2CCN(C(=O)c3ccco3)CC2)cc2c(=O)n3ccccc3nc21	?	.	20µM	.	.	.
CCOC(=O)C(=CNNc1ccccc1)C(=O)OCC	2µM	.	?	.	?	79µM
COc1ccccc1NC(=O)C1=C(C)Nc2ncnn2C1c1ccc[nH]1 (centres undefined)	.	.	/	.	?	56.2µM
COc1cc(NC2c3ncccc3C(=O)N2Cc2ccco2)cc(OC)c1OC (centres undefined)	35.5µM	.	.	.	.	.
CCOC(=O)c1cccc(NC(=O)Cn2c(=O)nc(-c3ccccc3)c3ccccc32)c1	.	.	/	.	.	?
CCC(C)NC(=O)C1CCN(S(=O)(=O)c2cc([N+](=O)[O-])ccc2Cl)CC1 (centres undefined)	.	.	.	.	.	.
O=C1c2cccc(Cl)c2C(=O)c2c1cccc2N1CCCC1	/	/	/	22.4µM	/	?
Cc1nc(SCC(=O)NCc2ccccc2)c2oc3ccccc3c2n1	.	.	.	.	.	.
COc1ccc(N2CCN(C(CNC(=O)OCc3ccccc3)c3ccco3)CC2)cc1 (centres undefined)	25µM	.	.	?	40µM	40µM
CC1=CC(c2ccc(Cl)cc2)n2nc(NC(=O)CCCC(=O)O)nc2N1 (centres undefined)	50.1µM	/	.	.	?	25.1µM
COc1ccc(OC)c2sc(N3CCN(C(=O)CCS(=O)(=O)c4ccc(F)cc4)CC3)nc12	.	.	/	.	.	.
Cc1ccnc(NC(=O)CNC(=O)C23CC4CC(CC(C4)C2)C3)c1	.	/	/	.	.	.
CC1c2ccccc2SC(CCCN(C)C)c2ccccc21 (centres undefined)	56µM	.	45µM	.	.	.
CC(C)CC(=O)N1CCN(C(=O)c2ccc(F)cc2)CC1	/	/	.	.	.	.
CC(=O)c1cccc(NC(=O)c2oc(C)nc2C)c1	44.7µM	.	.	.	.	.
SMILES	G9a inh	TDP1 block	Sfp inh	HP1b chromo inh	BAZ2B block	JMJD2A Tudor
COC(=O)c1ccc(N=Nc2c(C)[nH]n(-c3ccccc3)c2=O)cc1	8.9µM	.	.	?	?	?
COc1cc(C2NC(=O)C(C#N)=C(S)N2c2ccccc2)ccc1OC(C)C (centres undefined)	?	.	40µM	.	.	.
CC(NS(=O)(=O)c1ccc(Br)cc1)C(=O)NCc1ccco1 (centres undefined)	?	.	.	.	.	.
Cc1ccc(C)c(OCCC(=O)OCC(=O)Nc2ccc(N3CCOCC3)cc2)c1	?	.	/	.	.	.
CCc1nc(N2CCN(CC(=O)NCC3CCCO3)CC2)c(C#N)c2c1COC(C)(C)C2 (centres undefined)	/	.	.	.	50.1µM	.
OC1(c2ccccc2)CNCCc2ccccc21 (centres undefined)	.	/	.	.	.	.
CCN(CC)S(=O)(=O)c1cc(NC(=O)C2=COCCO2)ccc1Cl	50µM	.	/	.	.	.
Cc1ccc(/C([O-])=C(/C(=S)NCc2ccc3c(c2)OCO3)[n+]2ccc(N(C)C)cc2)c(C)c1	50µM	.	.	.	?	?
Cc1cc(NC(=O)CSc2nnc(CNc3cccc(C(F)(F)F)c3)n2Cc2ccco2)no1	.	.	.	.	.	.
CC(=O)c1cc(NC(=O)c2ccc(Cl)cc2)c(=O)oc1/C=C/N(C)C	?	.	56µM	.	.	.
CCOC(=O)C1CCN(Cc2nc3ccccc3c(=O)n2-c2ccc(OCC)cc2)CC1	.	.	.	.	.	.
CCN(CC)c1ccc(N=C2C(=O)Nc3ccccc32)cc1	6.3µM	/	?	?	11µM	16µM
Cc1ccccc1OCC(=O)Nc1nnc(-c2ccncc2)s1	?	.	.	.	.	.
Cc1ccc(C(C)C)c(OCCOCCN2CCNCC2)c1	/	/	/	.	/	.
Cc1nn(-c2ccccc2)c(OC(=O)c2cccs2)c1S(=O)(=O)c1ccc([N+](=O)[O-])cc1	?	.	.	.	79µM	?
CC(C)(C)C(=O)N(Cc1ccc(Cl)cc1)Cc1cccnc1	.	.	.	.	.	.
COC(=O)c1cc(CSc2nnc(NC3CCCCC3)s2)oc1C	?	.	32µM	.	?	89µM
Cc1c(C(=O)c2ccccc2)c2ccccn2c1CCC#N	?	.	.	.	.	.[11.4 µM]
CCCCn1cc(S(=O)(=O)c2cc(C)ccc2C)c(=O)c2cc(F)c(N3CCC(C)CC3)cc21	.	.	/	.	.	.
Fc1ccc(-c2ccnc(=S)[nH]2)cc1	.[12.7 µM]	.	20µM	.	.	.
COc1ccc(CCNC(=O)CCCn2nc(C)c([N+](=O)[O-])c2C)cc1OC	.	/	.	.	.	.
COC(=O)C1=C(O)/C(=C\c2cc(C)n(-c3ccccc3C)c2C)N=C1C	20µM	.	44.7µM	.	79.4µM	.
O=C(/C=C/c1ccc(F)cc1)NC(=S)NNC(=O)c1cnccn1	50µM	.	.	.	2.8µM	7.9µM
O=C1NN(c2ccccc2)C(=O)/C1=C\c1cccc(OC(=O)c2cccs2)c1	?	/	50.1µM	.	56.2µM	?
CCOC(=O)c1oc2cccc(OCC(O)CNC(C)C)c2c1C (centres undefined)	?	.	28µM	.	.	.
Cc1ccc2nc(N3CCN(c4cccc(Cl)c4)CC3)c(-n3nc(C)cc3C)nc2c1	.	.	/	.	.	.
CCOC(=O)c1nn2c(C(F)(F)F)cc(-c3ccc(OC)cc3)nc2c1Br	/	/	.	.	?	.
COc1cc(NC(=O)c2ccco2)c(OC)cc1NC(=O)CSc1ncc(-c2ccc(F)cc2)[nH]1	.	.	?	.	.	.
O=C(NCCCN1CCOCC1)c1cccc(S(=O)(=O)N2CCN(c3ccccc3)CC2)c1	.	.	/	.	.	.
